Assay results published in PubChem BioAssay.
Unmarked numbers belong to inactive results. Activity calls are given as the source filed them. Cut-off read from the data, not from the text of the source, unless noted: active = inhibition above about 28%; inactive = the rest.

Tests used:
[1] = molecular target: Nuclear receptor coactivator 3 (Homo sapiens) (UniProt Q9Y6Q9); assay: NCOA3 GAL4-fusion reporter inhibition – cell-based, luminescence, quadruplicate, confirmation (AID 588792;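 active = mean inhibition over 43.08%, the solvent-only control mean plus 3 SD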;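 note: 0% = DMSO treated cells and 100% = gossypol at 36 µM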); settings: HEK293 GAL4-SRC3 luciferase reporter, at 3.6 µM, stronger effect = higher value
Sequence of Nuclear receptor coactivator 3 (Homo sapiens) (Q9Y6Q9 whole entry, looked up, the tested form may be a part): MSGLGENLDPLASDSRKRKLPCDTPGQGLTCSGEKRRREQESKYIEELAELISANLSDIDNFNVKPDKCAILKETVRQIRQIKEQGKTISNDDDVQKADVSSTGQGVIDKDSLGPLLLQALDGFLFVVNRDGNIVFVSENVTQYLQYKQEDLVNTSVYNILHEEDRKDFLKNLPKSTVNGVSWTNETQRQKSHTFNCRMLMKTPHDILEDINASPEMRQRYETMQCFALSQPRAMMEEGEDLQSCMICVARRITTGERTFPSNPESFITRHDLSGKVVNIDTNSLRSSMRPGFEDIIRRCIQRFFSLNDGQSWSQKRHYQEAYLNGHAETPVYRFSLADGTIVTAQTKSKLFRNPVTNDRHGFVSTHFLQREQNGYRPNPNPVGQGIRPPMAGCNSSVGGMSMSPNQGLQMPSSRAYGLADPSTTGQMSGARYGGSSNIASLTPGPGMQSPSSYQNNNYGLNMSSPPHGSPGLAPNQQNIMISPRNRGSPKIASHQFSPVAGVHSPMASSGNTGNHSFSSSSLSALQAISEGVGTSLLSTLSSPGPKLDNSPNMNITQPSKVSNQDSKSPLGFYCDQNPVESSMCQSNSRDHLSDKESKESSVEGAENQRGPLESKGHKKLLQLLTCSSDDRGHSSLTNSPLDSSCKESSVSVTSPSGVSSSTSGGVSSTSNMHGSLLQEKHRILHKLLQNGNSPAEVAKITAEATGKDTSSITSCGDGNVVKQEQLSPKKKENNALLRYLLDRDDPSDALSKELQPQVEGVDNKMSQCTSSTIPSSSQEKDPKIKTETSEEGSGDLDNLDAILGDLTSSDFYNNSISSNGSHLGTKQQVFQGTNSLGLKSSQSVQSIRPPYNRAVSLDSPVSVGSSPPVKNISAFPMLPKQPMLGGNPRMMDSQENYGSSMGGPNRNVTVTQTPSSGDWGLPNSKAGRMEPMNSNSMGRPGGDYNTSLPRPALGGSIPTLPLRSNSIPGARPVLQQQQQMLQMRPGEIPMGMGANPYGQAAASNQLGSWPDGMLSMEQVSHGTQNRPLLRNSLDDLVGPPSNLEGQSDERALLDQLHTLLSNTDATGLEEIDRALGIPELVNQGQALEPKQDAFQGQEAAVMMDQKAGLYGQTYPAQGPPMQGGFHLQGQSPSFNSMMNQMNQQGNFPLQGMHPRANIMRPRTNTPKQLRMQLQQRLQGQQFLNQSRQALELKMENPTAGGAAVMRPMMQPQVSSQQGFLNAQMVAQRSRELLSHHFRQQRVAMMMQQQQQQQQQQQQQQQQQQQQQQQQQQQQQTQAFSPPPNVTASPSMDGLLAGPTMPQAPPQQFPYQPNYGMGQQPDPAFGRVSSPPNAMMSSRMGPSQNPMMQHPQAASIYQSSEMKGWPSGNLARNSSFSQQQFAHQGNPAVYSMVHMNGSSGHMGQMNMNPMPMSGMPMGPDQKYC

[2] = system: transactivating tegument protein VP16 (Human herpesvirus 1), Gal4-VP16 luciferase reporter; assay: repression of VP16-driven luciferase reporter – cell-based, luminescence, high throughput, counter-screen for SRC3 inhibitor project (AID 588794; in the data active = inhibition above about 30%); settings: mammalian cells, at 3.6 µM, stronger effect = higher value
[3] = molecular target: Nuclear receptor coactivator 1 (Homo sapiens) (UniProt Q15788); assay: NCOA1 GAL4-fusion reporter inhibition – cell-based, luminescence, quadruplicate, confirmation (AID 588820;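 active = mean inhibition above 46.68%, the untreated control wells mean plus 3 SD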;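 note: 0% = DMSO wells and 100% = gossypol 36 µM treated wells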); settings: HEK293 GAL4-SRC1 luciferase reporter, at 3.6 µM, stronger effect = higher value
Sequence of Nuclear receptor coactivator 1 (Homo sapiens) (Q15788 whole entry, looked up, the tested form may be a part): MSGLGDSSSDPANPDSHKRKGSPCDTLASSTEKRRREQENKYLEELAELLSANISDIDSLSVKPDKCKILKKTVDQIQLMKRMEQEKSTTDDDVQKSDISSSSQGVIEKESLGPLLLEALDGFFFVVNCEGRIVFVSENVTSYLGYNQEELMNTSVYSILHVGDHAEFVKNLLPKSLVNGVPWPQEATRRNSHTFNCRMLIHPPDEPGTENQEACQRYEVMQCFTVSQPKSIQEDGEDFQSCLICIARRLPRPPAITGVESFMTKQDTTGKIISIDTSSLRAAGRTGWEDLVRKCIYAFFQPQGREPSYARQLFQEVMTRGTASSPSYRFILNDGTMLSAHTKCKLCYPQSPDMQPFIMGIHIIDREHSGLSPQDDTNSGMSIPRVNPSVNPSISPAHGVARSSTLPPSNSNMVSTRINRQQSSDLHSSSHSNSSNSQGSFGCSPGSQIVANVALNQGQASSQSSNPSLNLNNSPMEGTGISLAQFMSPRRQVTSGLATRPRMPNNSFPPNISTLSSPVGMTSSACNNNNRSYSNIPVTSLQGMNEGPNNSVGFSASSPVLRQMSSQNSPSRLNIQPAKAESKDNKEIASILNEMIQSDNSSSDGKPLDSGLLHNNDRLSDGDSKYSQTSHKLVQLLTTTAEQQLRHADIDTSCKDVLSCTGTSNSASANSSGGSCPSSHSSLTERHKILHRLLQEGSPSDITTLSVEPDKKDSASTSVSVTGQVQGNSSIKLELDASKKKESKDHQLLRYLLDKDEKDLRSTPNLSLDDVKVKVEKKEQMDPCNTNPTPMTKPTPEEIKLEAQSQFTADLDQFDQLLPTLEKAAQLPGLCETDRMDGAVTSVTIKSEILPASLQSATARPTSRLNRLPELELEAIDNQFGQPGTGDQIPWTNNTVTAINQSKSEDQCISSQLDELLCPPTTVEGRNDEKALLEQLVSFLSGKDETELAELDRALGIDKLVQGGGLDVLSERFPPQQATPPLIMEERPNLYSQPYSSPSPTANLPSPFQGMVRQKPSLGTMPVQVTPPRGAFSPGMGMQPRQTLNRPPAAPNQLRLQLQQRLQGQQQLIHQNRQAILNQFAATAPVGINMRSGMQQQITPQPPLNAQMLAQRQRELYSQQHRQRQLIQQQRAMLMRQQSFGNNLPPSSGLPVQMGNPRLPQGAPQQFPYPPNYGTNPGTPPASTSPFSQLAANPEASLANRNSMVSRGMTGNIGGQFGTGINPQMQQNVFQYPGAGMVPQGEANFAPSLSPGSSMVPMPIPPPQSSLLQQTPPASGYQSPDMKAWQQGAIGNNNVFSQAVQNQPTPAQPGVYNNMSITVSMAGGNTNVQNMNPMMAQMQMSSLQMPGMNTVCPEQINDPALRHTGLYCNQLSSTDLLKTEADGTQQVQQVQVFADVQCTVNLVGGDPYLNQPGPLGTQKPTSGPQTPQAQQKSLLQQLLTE

[4] = repression of VP16-driven luciferase reporter – cell-based, luminescence, high throughput, counter-screen for SRC1 inhibitor project (AID 588824; in the data active = inhibition above about 25%); settings: cell-based VP16 transactivation luciferase luminescence; at 3.6 µM; stronger effect = higher value
[5] = StAR promoter reporter inhibitors, counter-screen for LRH-1 inverse agonist project, cell-based, luminescence, high throughput (AID 651611); settings: StAR promoter luciferase reporter counterscreen, at 3.6 µM, stronger effect = higher value
[6] = molecular target: Nuclear receptor subfamily 5 group A member 2 (Homo sapiens) (UniProt O00482); assay: NR5A2 activity suppression in reporter cells – cell-based, luminescence, confirmation (AID 651613; in the data active = inhibition above about 42%;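 note: HEK293T cells co-transfected with LRH-1 and StAR promoter luciferase reporter; 0% = vehicle wells and 100% = parental cells lacking receptor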); settings: cell-based LRH-1 luciferase reporter, inverse agonism; at 3.6 µM; stronger effect = higher value
Sequence of Nuclear receptor subfamily 5 group A member 2 (Homo sapiens) (O00482 whole entry, looked up): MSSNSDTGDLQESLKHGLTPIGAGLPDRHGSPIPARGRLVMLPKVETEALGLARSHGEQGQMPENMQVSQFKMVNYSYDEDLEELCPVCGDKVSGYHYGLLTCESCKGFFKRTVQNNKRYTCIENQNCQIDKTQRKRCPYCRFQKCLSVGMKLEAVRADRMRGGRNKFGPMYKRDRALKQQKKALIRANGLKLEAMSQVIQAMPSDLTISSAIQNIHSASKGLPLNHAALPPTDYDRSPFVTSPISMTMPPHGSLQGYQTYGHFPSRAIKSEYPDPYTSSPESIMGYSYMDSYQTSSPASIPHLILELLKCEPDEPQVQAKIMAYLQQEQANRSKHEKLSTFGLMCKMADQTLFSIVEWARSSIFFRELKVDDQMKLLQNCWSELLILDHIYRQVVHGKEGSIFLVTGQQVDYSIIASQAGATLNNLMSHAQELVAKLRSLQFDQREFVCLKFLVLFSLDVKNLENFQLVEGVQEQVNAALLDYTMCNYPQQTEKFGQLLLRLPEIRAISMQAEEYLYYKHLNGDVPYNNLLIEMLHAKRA

[7] = molecular target: Steroidogenic factor 1 (Homo sapiens) (UniProt Q13285); assay: inverse agonism at SF1 nuclear receptor – cell-based, luminescence, high throughput, counter-screen for LRH-1 inverse agonist project (AID 651614; in the data active = inhibition above about 44%;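 note: cells cotransfected with StAR promoter reporter and SF1 expression vector; 0% = vehicle on cells with receptor and 100% = vehicle on cells lacking receptor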); settings: cell-based SF1 luciferase reporter, at 3.6 µM, stronger effect = higher value
Sequence of Steroidogenic factor 1 (Homo sapiens) (Q13285 whole entry, looked up, the tested form may be a part): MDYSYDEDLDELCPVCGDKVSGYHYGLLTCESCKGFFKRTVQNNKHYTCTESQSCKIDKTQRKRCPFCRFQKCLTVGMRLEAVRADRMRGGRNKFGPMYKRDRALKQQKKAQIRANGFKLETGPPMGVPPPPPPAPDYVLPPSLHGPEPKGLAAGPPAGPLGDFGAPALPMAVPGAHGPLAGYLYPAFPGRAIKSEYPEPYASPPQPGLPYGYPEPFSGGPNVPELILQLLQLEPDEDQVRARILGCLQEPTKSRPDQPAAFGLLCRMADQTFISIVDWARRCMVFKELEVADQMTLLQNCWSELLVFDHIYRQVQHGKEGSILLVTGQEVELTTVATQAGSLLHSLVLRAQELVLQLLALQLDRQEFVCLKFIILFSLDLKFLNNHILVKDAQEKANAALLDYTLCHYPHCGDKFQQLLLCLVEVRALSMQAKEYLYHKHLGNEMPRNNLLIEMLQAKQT

[8] = compounds suppressing VP16-driven luciferase signal – cell-based, luminescence, high throughput, counter-screen for LRH-1 inverse agonist project (AID 651615; in the data active = inhibition above about 33%); settings: Gal4-VP16 luciferase reporter cells, at 3.6 µM, stronger effect = higher value

| SMILES | inhibition [1] | inhibition [2] | inhibition [3] | inhibition [4] | inhibition [5] | inhibition [6] | inhibition [7] | inhibition [8] |
| --- | --- | --- | --- | --- | --- | --- | --- | --- |
| Clc1ccc(OCCN2CCN(c3ncnc4sccc34)CC2)cc1 | 14.2% | 40.4% (active) | -17.4% | 42.2% (active) | 34.8% (active) | 58.5% (active) | 50.2% (active) | 46.7% (active) |
| O=C(NC(Nc1nc2ccc([N+](=O)[O-])cc2s1)(C(F)(F)F)C(F)(F)F)c1ccccc1Cl | 65.5% (active) | 86.2% (active) | 27.1% | 86% (active) | 82.2% (active) | 103% (active) | 93.4% (active) | 89.8% (active) |
| Cc1nn(Cc2ccc(C(=O)Nc3nccs3)cc2)c(C)c1Cl | 21.7% | 45.6% (active) | 17.9% | 43.8% (active) | 46.8% (active) | 62.3% (active) | 67% (active) | 64.6% (active) |
| CCCCC(=O)NC(c1ccc(Cl)cc1)c1ccc2cccnc2c1O (stereo not drawn) | 66.9% (active) | 62.4% (active) | 51.3% (active) | 62.2% (active) | 67.9% (active) | 87.8% (active) | 86.1% (active) | 69.1% (active) |
| CC(C)(C)c1ccc(-c2cn(-c3ccc(Br)cc3)c3[n+]2CCCS3)cc1 | 51.1% (active) | 59.4% (active) | 52.1% (active) | 61% (active) | 47.8% (active) | 107% (active) | 80.7% (active) | 89.2% (active) |
| Cc1nc2ccc(NC(=O)c3cccs3)cc2c(=O)n1Cc1ccc(Cl)cc1 | 4.95% | 15.8% | -3.3% | 23.8% | 27.4% | 52.7% (active) | 55% (active) | 40.8% (active) |
| Brc1ccc2c(c1)CN1CCCC1=N2 | 15.1% | 31.6% (active) | 9.34% | 28% (active) | 30.9% (active) | 42.2% (active) | 30.6% | 42.4% (active) |
| NC(=O)c1cc([N+](=O)[O-])ccc1NCc1ccc(O)cc1 | 25.3% | 43.5% (active) | 1.01% | 30% (active) | 48.6% (active) | 63.8% (active) | 67.8% (active) | 66.9% (active) |
| O=C(Nc1nc(-c2ccccc2)cs1)c1ccccc1NS(=O)(=O)c1ccc(F)cc1 | 40.7% | 65.5% (active) | 45% | 60.5% (active) | 66.6% (active) | 101% (active) | 87.5% (active) | 79.3% (active) |
| Cc1cc(C)nc(NC(N)=NCCc2ccccc2)n1 | 75.9% (active) | 46.3% (active) | 51.5% (active) | 49.1% (active) | 58.4% (active) | 109% (active) | 88.2% (active) | 93.5% (active) |
| O=C(c1ccccc1)c1nn(-c2ccc(Cl)cc2)c(=O)cc1C(F)(F)F | 65.3% (active) | 62.6% (active) | 21.8% | 51.2% (active) | 73.3% (active) | 72.6% (active) | 70% (active) | 74.8% (active) |
| N=c1c2c(n(Cc3ccc(Cl)c(Cl)c3)c3c1CCC3)CCCC2 | 44.7% (active) | 74.8% (active) | 62.8% (active) | 74.8% (active) | 61.2% (active) | 109% (active) | 84.6% (active) | 90.7% (active) |
| CCN(CC)CCCNc1nc2ccccc2c2[nH]c3ccc(OC)cc3c12 | -19.2% | 49% (active) | -3.04% | 48.8% (active) | 30.1% (active) | 44.4% (active) | 60.5% (active) | 71.7% (active) |
| C#CC[N+](C)(C)CCCCCCCCCCCC | 29.2% | 45.9% (active) | 33.4% | 36.6% (active) | 29.7% (active) | 64.7% (active) | 65.8% (active) | 59.8% (active) |
| COC(=O)C1=C(CN2CCCc3ccccc32)NC(=O)NC1c1ccc(F)cc1 (stereo not drawn) | 65.7% (active) | 32.3% (active) | 60% (active) | 34.7% (active) | 71.5% (active) | 17% | 63.3% (active) | 4.51% |
| CCOc1cc(/C=C2\CN(CC)C/C(=C\c3ccc(O)c(OCC)c3)C2=O)ccc1O | 65.4% (active) | 62.4% (active) | 4.46% | 51.8% (active) | 47.3% (active) | 91.2% (active) | 87.2% (active) | 82.6% (active) |
